# Measured values reported in PubChem BioAssay (Tox21).
# Records with an inconclusive call do not appear. Calls of active or inactive are those of the source. The call rests on the fitted dose curve.
# Assay: p53 small molecule agonists, cell-based qHTS assay with human liver microsomes (AID 1963577);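 on activation: p53 response element beta-lactamase reporter cells with liver microsomes plus NADPH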
# Settings: HCT-116 p53RE-bla with human liver microsomes, ratio, 16 h; series mostly up to 66 µM; activation: at the top concentration
# Description: National Center for Advancing Translational Sciences [NCATS]
# Division of Preclinical Innovation [DPI]
# U.S. Environmental Protection Agency [EPA]
# National Institutes of Environmental Health Sciences [NIEHS]
# National Toxicology Program [NTP]
# U.S. Food and Drug Administration [FDA]
# p53, a tumor suppressor protein, is activated following cellular insult, including DNA damage and other cellular stresses. The activation of p53 regulates cell fate by inducing DNA repair, cell cycle arrest, apoptosis, or cellular senescence. The activation of p53, therefore, is a good indicator of DNA damage and other cellular stresses. […] The activation of the reporter gene under culture conditions can be detected by fluorescence intensity.
# Tox21 Assay Protocol Summary:
# The p53RE-bla cells were dispensed at 4,000cells/3ul/well in 1536-well black-clear bottom plates. After the assay plates were incubated at 37 C, 5% CO2 incubator for 5 hours, 23 nL of compounds dissolved in DMSO, positive controls or DMSO only was transferred to the assay plate. Following compound addition, 3 uL of human liver microsomes (XenoTech, Kansas City, KS) at final concentration of 0.5 mg/mL and 1uL of Beta-Nicotinamide adenine dinucleotide 2-phosphate (NADPH) at final concentration of 0.5 mg/mL were transferred to the assay plate. The plates were incubated at 37 C for 16 hours. 1 uL of LiveBLAzer detection mixture was added to each well and the plates were incubated at room temperature in the dark for 2 h.
# On the % scale 0 is the no-effect control and ±100 the full control effect; potency means the concentration at half of the fitted maximal effect.
SMILES,activation,Potency
Clc1ccccc1N1CCNCC1,3% [at 30.3 µM] (inactive),–
CC(C)(C)c1ccc(CSc2cnn(C(C)(C)C)c(=O)c2Cl)cc1,-3.28% (inactive),–
Oc1ccc(Cl)c(Cl)c1Cl,1.39% (inactive),–
CC1(C)C(/C=C(\Cl)C(F)(F)F)C1C(=O)OC(C#N)c1cccc(Oc2ccccc2)c1 (stereo not given),1.24% (inactive),–
CCOC(=O)NC(=S)Nc1ccccc1NC(=S)NC(=O)OCC,-6.45% (inactive),–
CCOC(=O)COc1cc(-c2nn(C)c(OC(F)F)c2Cl)c(F)cc1Cl,-4.37% (inactive),–
CCOP(=S)(OCC)SCS(=O)(=O)CC,–,1620 nM (active)
C[C@]12CC[C@H]3[C@@H](CCC4=CC(=O)CC[C@@]43C)[C@@H]1CC[C@@H]2C(=O)O,-3.23% [at 30.3 µM] (inactive),–
CCN(CC)CCc1c[nH]c2ccccc12,1.99% (inactive),–
C[C@]12Cc3nonc3C[C@@H]1CC[C@@H]1[C@@H]2CC[C@@]2(C)[C@H]1CC[C@]2(C)O,-5.86% [at 30.3 µM] (inactive),–
CO/C=C(/C(=O)OC)c1ccccc1Oc1cc(Oc2ccccc2C#N)ncn1,0.945% (inactive),–
NC1=NC(=O)C(c2ccccc2)O1 (stereo not given),-0.281% [at 30.3 µM] (inactive),–
CCCCC(=O)Cl,-1.8% (inactive),–
COc1ccc(Cc2nccc3cc(OC)c(OC)cc23)cc1OC,5.46% [at 30.3 µM] (inactive),–
CCS(=O)(=O)c1cccnc1S(=O)(=O)NC(=O)Nc1nc(OC)cc(OC)n1,-7.23% (inactive),–
CCOc1nc(C(Cl)(Cl)Cl)ns1,1.83% (inactive),–
CCC(C)c1cccc(C(C)CC)c1O (stereo not given),-9.69% (inactive),–
OC(c1ccc(F)cc1)(c1cncnc1)c1ccccc1Cl (stereo not given),-5.68% (inactive),–
CCCCCCCCP(=O)(O)O,-1.04% (inactive),–
Cc1ccccc1OP(=O)(Oc1ccccc1C)Oc1ccccc1C,–,1830 nM (active)

SMILES,activation,Potency
CC1(C(=O)Nc2ccc(O)c(Cl)c2Cl)CCCCC1,-15.5% (inactive),–
CC(Cl)(Cl)[N+](=O)[O-],1.29% (inactive),–
N#C/C=C/C#N,-6.29% (inactive),–
CC(C)(c1ccc(O)c(-c2ccccc2)c1)c1ccc(O)c(-c2ccccc2)c1,-4.95% (inactive),–
CCOP(=S)(OCC)Oc1ncn(-c2ccccc2)n1,–,2890 nM (active)
CCC(OC(C)=O)C(CC(C)NC)(c1ccccc1)c1ccccc1 (stereo not given),4.5% (inactive),–
NS(=O)(=O)C(F)(F)C(F)(F)C(F)(F)C(F)(F)C(F)(F)C(F)(F)C(F)(F)C(F)(F)F,0.829% (inactive),–
Oc1ccc(C(=C(Cl)Cl)c2ccc(O)cc2)cc1,1.26% (inactive),–
Oc1ccc(Cc2ccc(O)cc2)cc1,-7.46% (inactive),–
C=C1C[C@@H]2[C@H](CC[C@]3(C)C(=O)CC[C@@H]23)[C@@]2(C)C=CC(=O)C=C12,-9.91% [at 30.3 µM] (inactive),–
CCC1COC(Cn2cncn2)(c2ccc(Cl)cc2Cl)O1 (stereo not given),-7.14% (inactive),–
Clc1ccc(CO/N=C(\Cn2ccnc2)c2ccc(Cl)cc2Cl)c(Cl)c1,11.8% [at 30.3 µM] (inactive),–
CN1C(=O)[C@@H](NC(=O)c2cc3ccccc3[nH]2)N=C(c2ccccc2)c2ccccc21,-2.01% [at 30.3 µM] (inactive),–
CN,0.843% (inactive),–
O=C(O)c1cc[c]([Hg][Cl])cc1,-5.25% (inactive),–
CCC(=O)C(CCN(C)C)(c1ccccc1)c1ccccc1,-1.09% [at 30.3 µM] (inactive),–
C[N+](C)(C)CC1CO1 (stereo not given),1.93% (inactive),–
BrCCCCBr,0.68% (inactive),–
C=CC(=O)OCCCCOC(=O)C=C,-7.95% (inactive),–
O=c1[nH]c2ccccc2n1C1CCNCC1,-1.21% [at 30.3 µM] (inactive),–
